{
  "source": "PubChem BioAssay (EPA / NIEHS)",
  "note": "Several values for one entry are separate records, joined by “and”; a condition that tells them apart may be missing. Equal values may be shown once. The source holds several records for some structures; these can differ, active in one and inactive in another. Activity calls are given as the source filed them. The calls were made as follows: active = hit-call score of the fitted dose curve at least 0.9, where 1 is the maximum; inactive = score below 0.9.",
  "data": [
    {"target": "Retinoic acid receptor alpha (Homo sapiens) (UniProt P10276)", "sequence (P10276 whole entry, looked up)": "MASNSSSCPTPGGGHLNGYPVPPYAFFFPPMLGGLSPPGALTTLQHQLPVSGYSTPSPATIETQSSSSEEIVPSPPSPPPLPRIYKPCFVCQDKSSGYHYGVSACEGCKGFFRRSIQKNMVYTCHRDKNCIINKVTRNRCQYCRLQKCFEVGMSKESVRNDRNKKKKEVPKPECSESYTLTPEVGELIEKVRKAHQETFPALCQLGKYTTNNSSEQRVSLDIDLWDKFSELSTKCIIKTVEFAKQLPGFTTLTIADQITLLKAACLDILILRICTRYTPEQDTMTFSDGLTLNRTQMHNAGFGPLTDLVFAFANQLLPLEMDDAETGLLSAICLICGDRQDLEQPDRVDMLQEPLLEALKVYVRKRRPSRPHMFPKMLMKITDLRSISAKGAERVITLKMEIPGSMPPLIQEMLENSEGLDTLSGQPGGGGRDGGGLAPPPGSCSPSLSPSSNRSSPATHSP", "test": "ATG_DR5_RAR_CIS: Attagene CIS-FACTORIAL HepG2 Assay for human Retinoic Acid Receptor Alpha (RARE), DR5 submotif (AID 2282934);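 as to AC50: reporter responds to endogenous RAR alpha beta and gamma in HepG2 not RARA alone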", "settings": "HepG2 Attagene cis-factorial RARE DR5 reporter, mRNA; actives raise or lower the signal", "description": "ATG_CIS is a cell-based, multiplexed-readout assay that uses HepG2, a human liver cell line, with measurements taken at 24 hours after chemical dosing in a 24-well plate.ATG_DR5_RAR_CIS is one of 52 assay component(s) measured or calculated from the ATG_CIS assay. It is designed to make measurements of mRNA induction, a form of inducible reporter, as detected with fluorescence intensity signals by Reverse transcription polymerase chain reaction (RT-PCR) and Capillary electrophoresis technology.Data from the assay component ATG_DR5_RAR_CIS was analyzed into 1 assay endpoint. This assay endpoint, ATG_DR5_CIS, was analyzed with bidirectional fitting relative to DMSO as the negative control and baseline of activity. Using a type of inducible reporter, measures of mRNA for gain or loss-of-signal activity can be used to understand the reporter gene at the transcription factor-level as they relate to the gene RARA and RARB and RARG. Furthermore, this assay endpoint can be referred to as a primary readout, because this assay has produced multiple assay endpoints where this one serves a reporter gene function. To generalize the intended target to other relatable targets, this assay endpoint is annotated to the nuclear receptor intended target family, where the subfamily is non-steroidal.\nHuman liver HepG2 cells are transiently transfected with multiple reporter transcription units (MRTUs) in 6-well plates using FuGene 6 reagent (Roche; 3 ml FuGene/1 mg DNA). The MRTU constructs are regulated by a cis-regulating element (promoter). […] A major difference between the CIS and TRANS system is that in CIS activities of endogenous TFs are measured, whereas the TRANS assay evaluates changes in activities of exogenous, chimeric NR-Gal4 proteins. […] At the end of 24 hour incubation, total RNA was isolated using TriZol reagent (Invitrogen). The isolated RNA is then reverse-transcribed using oligo(dT) primer and Mo-MLV reverse transcriptase (Invitrogen) with DNAse I (Ambion) treatment for 30 min. The one-tenth of the produced cDNA was amplified by PCR using Taq DNA polymerase (Invitrogen) and two reporter sequence-specific primers. The PCR products were fluorescently labeled by primer extension with 6-arboxyfluorescein (6-FAM) 5'-labeled reporter sequence-specific primer (2 min at 95 C, 20 s at 68 C and 10 min at 72 C) and these products were digested with 5U of HpaI (New England Biolabs) for 2h at 37 C. The fragments were purified using Qiaquick PCR columns (Qiagen), analyzed on an ABI 3130xL genetic analyzer (Applied Biosystems) with peak positions identified by using a set of X-rhodamine (ROX)-labeled MapMarker1000 molecular weight standards (BioVentures). The raw capillary electrophoresis data was processed using Attagraph software (Attagene).", "values": [
      {"compound": "ClCCOCCOCCCl", "outcome": "inactive"},
      {"compound": "COc1ccc(C(C)=O)cc1", "outcome": "inactive"},
      {"compound": "Nc1ccc(N)c([N+](=O)[O-])c1", "outcome": "inactive"},
      {"compound": "CNC(=C[N+](=O)[O-])NCCSCc1ccc(CN(C)C)o1", "outcome": "inactive"},
      {"compound": "CCCCCCCCOC(=O)c1ccc(O)cc1", "outcome": "inactive"},
      {"compound": "C[C@]12CC[C@@H]3c4ccc(O)cc4CC[C@H]3[C@@H]1CC[C@@H]2O", "outcome": "inactive"},
      {"compound": "CC(CCO)CC(C)(C)C", "note": "(stereo not given)", "outcome": "inactive"},
      {"compound": "NC(N)=NC(N)=NCCc1ccccc1", "outcome": "inactive"},
      {"compound": "CCCO", "outcome": "inactive"},
      {"compound": "O=S(=O)(O)CCCN1CCOCC1", "outcome": "inactive"},
      {"compound": "CCCCCCCCCO", "outcome": "inactive"},
      {"compound": "O=C(OCc1ccccc1)c1ccccc1O", "outcome": "inactive"},
      {"compound": "NNC(=O)OCc1ccccc1", "outcome": "inactive"},
      {"compound": "CCCCC/C=C\\C=C\\C(=O)OCC", "AC50": "28.3 µM (active)"},
      {"compound": "CCCCCCCCCCCCOCCOS(=O)(=O)O", "outcome": "inactive"},
      {"compound": "CCC(C)(C)C1CCC(=O)CC1", "outcome": "inactive"},
      {"compound": "C#C[C@]1(O)CC[C@H]2[C@@H]3CCc4cc(O)ccc4[C@H]3CC[C@@]21C", "outcome": "inactive", "AC50": "61 µM (active) and 81.7 µM (active) and 24.8 µM (active)"},
      {"compound": "C=CC(C)CCCC(C)(C)O", "note": "(stereo not given)", "outcome": "inactive"},
      {"compound": "CC(C)(C)c1cccc(O)c1", "outcome": "inactive"},
      {"compound": "CN(C)C(=O)Nc1ccccc1", "outcome": "inactive"},
      {"compound": "O=[N+]([O-])c1cc(N(CCO)CCO)ccc1NCCO", "outcome": "inactive"},
      {"compound": "CCC(=O)OC(C)(C)C1CC=C(C)CC1", "note": "(stereo not given)", "outcome": "inactive"},
      {"compound": "O=Cc1ccccc1O", "outcome": "inactive"},
      {"compound": "CCCCCc1cccc(=O)o1", "outcome": "inactive"},
      {"compound": "CCCCCC1C(=O)CCC1CC(=O)OC", "note": "(stereo not given)", "outcome": "inactive"},
      {"compound": "NC(=O)NC(N)=O", "outcome": "inactive"},
      {"compound": "CCC(C)C1CCCCC1=O", "note": "(stereo not given)", "outcome": "inactive"},
      {"compound": "CCCCCCCC(=O)N(C)C", "outcome": "inactive"},
      {"compound": "C=C(C)CCCC(C)CCO", "note": "(stereo not given)", "outcome": "inactive"},
      {"compound": "CCOC(=O)C=Cc1ccccc1", "outcome": "inactive"},
      {"compound": "CCOC(=O)CCCCCCCCC(=O)OCC", "outcome": "inactive"},
      {"compound": "O=C(O)CS", "outcome": "inactive"},
      {"compound": "CC(=O)OC(C)(C)C1CC=C(C)CC1", "note": "(stereo not given)", "outcome": "inactive"},
      {"compound": "[O-]/[N+](=N\\O)c1ccccc1", "outcome": "inactive"},
      {"compound": "O=C(O)c1ccc(C(=O)O)c(C(=O)O)c1", "outcome": "inactive"},
      {"compound": "OCCCO", "outcome": "inactive"},
      {"compound": "CCCCCCCCOC(C)=O", "outcome": "inactive"},
      {"compound": "O=C(O)c1ccccc1O", "outcome": "inactive"},
      {"compound": "CCCCC1CCCCC(=O)O1", "note": "(stereo not given)", "outcome": "inactive"}
    ]}
  ]
}
